# Compound activity deposited in PubChem by National Center for Advancing Translational Sciences (NCATS).
# rTrxR1 inhibitor – qHTS Assay for Inhibitors of Mammalian Selenoprotein Thioredoxin Reductase 1 (TrxR1): qHTS. Potency, µM (titrated, usually from 114 µM), for the others: top-dose activity change, negative = inhibition, most hits filed as inhibitors. AID 588453, 2011. 390,000 tested, 1% active. Thioredoxin reductase 1, cytoplasmic (Rattus norvegicus), O89049. recombinant rTrxR1, NADPH fluorescence consumption, selenite substrate; note: potency is the fitted concentration of half-maximal effect; nearly all actives have a fitted effect of over 65% in size
# Target sequence (O89049 whole entry, looked up): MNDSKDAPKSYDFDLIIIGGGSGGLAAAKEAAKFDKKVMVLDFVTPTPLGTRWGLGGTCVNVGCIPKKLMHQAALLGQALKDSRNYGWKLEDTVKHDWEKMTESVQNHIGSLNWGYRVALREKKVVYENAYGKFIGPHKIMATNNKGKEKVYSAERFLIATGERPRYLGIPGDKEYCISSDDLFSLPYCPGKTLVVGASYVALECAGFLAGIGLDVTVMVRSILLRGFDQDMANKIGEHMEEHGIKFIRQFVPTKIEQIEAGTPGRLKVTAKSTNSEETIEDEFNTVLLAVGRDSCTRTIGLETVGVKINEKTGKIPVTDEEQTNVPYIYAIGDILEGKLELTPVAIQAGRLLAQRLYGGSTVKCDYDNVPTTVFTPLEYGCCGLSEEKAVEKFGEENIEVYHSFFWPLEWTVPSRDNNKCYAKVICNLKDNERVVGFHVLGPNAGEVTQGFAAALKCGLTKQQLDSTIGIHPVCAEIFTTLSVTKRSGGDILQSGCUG
#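 Rat TrxR1 (90 nM in the dispensed reagent) was pre-reduced with 400 uM NADPH for 5 min at room temperature, then incubated with compound for 15 min. After 400 uM selenite was added, NADPH fluorescence (Ex 340/Em 450 nm) was followed for 8 min.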
# TrxR1 substrate – qHTS Assay for Substrates of Mammalian Selenoprotein Thioredoxin Reductase 1 (TrxR1): qHTS; Thioredoxin reductase 1, cytoplasmic (Rattus norvegicus), O89049; purified TrxR1 substrate turnover, NADPH consumption readout; Potency, µM (doses to about 114 µM), without a hit: at the highest dose activity change, negative = substrate turnover; 390,000 tested, 0.01% active; AID 588456, 2011; note: potency is the fitted concentration of half-maximal effect; nearly all actives have a fitted effect of over 50% in size
#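 Rat TrxR1, dispensed at 90 nM, was prereduced with 400 uM NADPH (final) for 5 min at ~22 deg C, then incubated with compound 15 min before 400 uM selenite. A first-read NADPH fluorescence drop versus no-compound background flagged substrates.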
# GALK inhibitor – qHTS Assay for Inhibitors of Human Galactokinase (GALK); P51570; Purified GALK, Kinase-Glo residual ATP luminescence; Potency, µM (series often up to 57.5 µM), without a hit: at the highest dose activity change, negative = inhibition, actives largely listed as inhibitors; 270,000 tested, 0.007% active; AID 1868, 2009; note: potency is the fitted concentration of half-maximal effect
#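 5 nM enzyme, 35 uM ATP, 100 uM galactose, 20 mM HEPES pH8.0, 5 mM MgCl2; 1 h RT; residual ATP by Kinase-Glo Plus luminescence, qHTS format.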
# PI4K2A block – qHTS for small molecular inhibitors of PI4K2A; Phosphatidylinositol 4-kinase type 2-alpha (Homo sapiens), Q9BTU6; purified PI4K2A, ADP-Glo luminescence, 1 h; stronger effect = lower value; activity change, negative = inhibition, % at 76.9 µM; 420,000 tested, 0.13% active; AID 1346378, 2018; in the data active = activity change below about -50%; inconclusive = mostly about -30% to -49%;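 note: -100% = wells without enzyme as full effect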
#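 In this quantitative HTS, ADP production by PI4K2A was quantified luminescently after 1 h at ambient temperature; 100 microM adenosine served as plate-quality control.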
# Active calls of the source: *; i = inactive; ? = inconclusive; · = no result shown; ! = not confirmed by another sample; [ ] = another dose, or the depositor's remark. Only some compounds are listed: those with a hit (about 1.1% of all), similar ones and a draw of the others. Unless noted, calls come from the whole dose curve; as a rule, active = well fitted curve in the direction sought with a large enough effect; inconclusive = small, poorly fitted or top-dose-only effect, or another doubt; inactive = no such curve, though single readings can be large; an effect the other way counts as inactive or inconclusive. Unless noted, % is set by controls: 0 for no effect and ±100 for the full control effect.
SMILES,rTrxR1 inhibitor,TrxR1 substrate,GALK inhibitor,PI4K2A block
CC(=O)O[C@H]1C[C@@H]2CCC3C(CC[C@@]4(C)[C@H]3C[C@H]([N+]3(C)CCCCC3)[C@@H]4OC(C)=O)[C@@]2(C)C[C@@H]1[N+]1(C)CCCCC1 (stereo partly drawn),8%,·,·,·
CN1C(=O)/C(=C/c2ccc(Cl)s2)C(=O)NC1=S,8.9µM*,5%,-2%,-11
O=C1NC(=O)N(c2ccc3c(c2)OCO3)C(=O)/C1=C/c1ccc(N2CCCC2)o1,?,?,·,-1
CC1(C)CC/C(=C/c2ccc(Cl)cc2)C1(O)Cn1cncn1 (stereo not drawn),·,·,·,i
Cc1nn(Cc2ccccc2)c(C)c1C=C1C(=O)NC(=S)NC1=O,8.9µM*,-4%,-1%,-3
CCn1nc(-c2ccccc2)nc2c(=O)n(C)c(=O)nc1-2,-29%[57.1 µM],?,0.89µM*,-57*
C=C1[C@@H](C)[C@H]2[C@H](Cc3ccccc3)NC(=O)[C@]23OC(=O)/C=C/[C@H](O)CCC[C@@H](C)C/C=C/[C@H]3[C@@H]1O,50µM*!,4%,-2%,-3
CC(=O)NC(Cc1ccc(N(CCCl)CCCl)cc1)C(=O)NC(C(=O)O)C(C)C (stereo not drawn),?,5%[57.1 µM],1%,-4
CCN(CC)C(=O)N[C@@H]1C=C2c3cccc4[nH]cc(c34)C[C@@H]2N(C)C1,·,·,·,-4
CCC(=O)O[C@@H]1C=C2CCC3C(CCC4(C)C3CC[C@@H]4OC(=O)CC)C2CC1 (stereo partly drawn),·,·,·,3
N#CC(C#N)=C(C#N)c1ccc(Nc2ccccc2)cc1,7.1µM*,-1%,-3%,-8
Cc1nc2c(=O)n(C)c(=O)nc-2n(C)n1,50µM*,35µM*,?,-55*
c1ccc(Nc2ccc(Nc3ccccc3)cc2)cc1,-11%,3%,·,-3
C=CCC1([C@H](C)CCC)C(=O)NC(=O)NC1=O,·,·,·,i
CCCCNC(=O)c1c(N)n(CCCOC)c2nc3ccccc3nc12,13%[57.1 µM],108%[57.1 µM],-5%,-58*
COCCCNC(=O)c1c(NC(=O)c2ccco2)n(Cc2ccccc2)c2nc3ccccc3nc12,?,152%,-1%,-57*
C=CCN1C(=O)/C(=C/c2ccc(Br)s2)C(=O)NC1=S,6.3µM*,-2%,-7%,-6
Cc1ccc(OCC(=O)N2CCN(CCc3ccncc3)CC2)cc1C,79µM*,2%,·,-2
Cc1c(C)c2ccc(OCC(=O)N3CCC[C@@H]3C(=O)O)c(C)c2oc1=O,6%[57.1 µM],135%[57.1 µM],·,0
CCCN(CCC)C(=O)Cc1c(-c2ccc(Cl)cc2)nc2ccc(Cl)cn12,·,·,·,-2
CC1(O)CCC2C3CCC4=CC(=O)CCC4=C3C=CC21C (stereo not drawn),-10%[2.29 µM],-8%[2.29 µM],·,-3
O=C1NC(=O)N(Cc2ccco2)C(=O)/C1=C/C=C/c1ccco1,35µM*,-4%,-2%,?
[Hg+][c]1ccccc1,?,-1%,·,·
Cn1cccc1/C=C1\C(=O)NC(=O)N(Cc2ccco2)C1=O,-27%,-2%,-2%,-17
Nc1ccc(Cl)cc1C(=O)c1ccccc1F,·,·,·,0
SMILES,rTrxR1 inhibitor,TrxR1 substrate,GALK inhibitor,PI4K2A block
O=[N+]([O-])/N=C1\NCCN1Cc1ccc(Cl)nc1,·,·,·,2
C=C1C(=O)[C@@]23C[C@H]4[C@@H]5[C@@]6(C)CCC[C@@]57[C@@H]2[C@@H](O)[C@@H]1C[C@H]3[C@H]7N4C6,22µM*,1%,·,-3
CN(N=O)c1cc(O)ccc1O,0.75µM*,3%[57.1 µM],·,-26
C[C@H]1COC2=C1C(=O)C(=O)c1c2ccc2c1CCCC2(C)C,28µM*,-7%,3%,-26
Cc1ccsc1/C=C1\C(=O)NC(=S)N(C)C1=O,32µM*,7%,-2%,-22
COc1ccc2c(c1O)-c1cccc3c1C(C2)N(C)CC3 (stereo not drawn),18%,·,·,·
CCOc1ccc(CCNC(=O)c2cc3c(-c4cccc(OC)c4)nn(C)c3s2)cc1OCC,37%,29%,·,-3
NC(Cc1ccc(N(CCCl)CCCl)cc1)C(=O)O (stereo not drawn),40µM*,3%[57.1 µM],·,5
Cc1ccc(/C=C2/C(=O)NC(=O)N(CC3CCCO3)C2=O)s1 (stereo not drawn),50µM*,-1%,1%,-6
CC(C)C(=O)NC(Oc1ccccc1Cl)C(Cl)(Cl)Cl (stereo not drawn),8.9µM*,-1%[57.1 µM],0%,-2
Cc1ccc(N2C(=O)NC(=O)/C(=C\C=C\c3ccco3)C2=O)cc1C,50µM*,-2%,1%,?
Oc1c(C(Nc2cccnc2)c2ccccc2F)ccc2cccnc12 (stereo not drawn),1.4µM*,1%,·,·
Cc1ccc(/C=C2\C(=O)NC(=O)N(CCc3ccc(F)cc3)C2=O)s1,-14%[57.1 µM],8%,-1%,-15
COCOC1CCC2C3CCC4=CC(=O)CCC4=C3C=CC12C (stereo not drawn),40µM*,3%,·,-6
O=c1[nH]c(=O)n(Cc2ccco2)c(O)c1C=NCc1cccs1,-17%,8%,2%,5
NC1(C(=O)O)CCCc2ccc(N(CCCl)CCCl)cc21 (stereo not drawn),-54%[57.1 µM],11%[57.1 µM],·,-3
CCN1C(=O)/C(=C\c2ccc([N+](=O)[O-])s2)C(=O)NC1=S,·,·,-1%,·
CC(C)C[C@H]1C(=O)N2CCC[C@H]2[C@]2(O)O[C@](NC(=O)[C@@H]3C=C4c5cccc6[nH]cc(c56)C[C@H]4N(C)C3)(C(C)C)C(=O)N12,16µM*,22%,·,-16
O=C1NC(=O)N(c2ccc3c(c2)OCO3)C(=O)/C1=C/c1cccs1,45µM*,1%,-1%,-9
O=C1NC(=O)C2(CCCc3ccc(N(CCCl)CCCl)cc32)N1 (stereo not drawn),20µM*,3%,·,2
COc1cc(CC(C)N)cc2c1OCO2 (stereo not drawn),·,·,·,i
CCOP(=O)(C1=C(O)C(=O)C(C(C)(C)C)=CC1=O)c1ccccc1 (stereo not drawn),4.5µM*,8%,-3%,-12
O=C1NC(=O)N(c2ccc3c(c2)OCO3)C(=O)/C1=C/c1ccsc1,35µM*,-12%,0%,-13
O=c1oc2ccccc2c(O)c1C(CC(O)c1ccc(-c2ccc(Br)cc2)cc1)c1ccccc1 (stereo not drawn),·,·,·,-4
Cn1nc(-c2ccccc2)nc2c(=O)n(C)c(=O)nc1-2,?,40µM*,·,·
Cn1ncc2c(NCc3ccco3)ncnc21,?,5%,·,·
Cc1ccc(OCCn2cccc2/C=C2/C(=O)NC(=O)N(Cc3ccco3)C2=O)cc1,40µM*,4%,·,?
CCCN1CCc2cccc3c2[C@H]1Cc1ccc(O)c(O)c1-3,24µM*,?,·,-3
